“And” between values parts separate entries of the source, which are not always exact repeats. Identical values can stand only once. Out of some 5,500 compounds screened, about 2,000 (36%) were called active. Inconclusive results (about 18%) are left out. Rule as the data show it: active = normalized growth mostly below about 0.91 (no sharp cut-off); inconclusive = no clear call, values can overlap the other calls; inactive = mostly above about 0.92. The list shows a part of the results.
Assay: chemical genetic growth profiling, strain panel (AID 1159580);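 also: tested at 20 µM; growth read once vehicle control cultures reached saturation at 30 °C; 1 = growth at the plate median or of vehicle wells; lower values mean less growth of the strain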
Conditions: growth OD

Measured: normalized growth

NNCc1cccc(O)c1
inactive: S. cerevisiae deletion strains, locus YAL013W, strain DEP1, hits give low values 0.994 | S. cerevisiae deletion strains, locus YAL040C, strain CLN3, hits give low values 1.08 | S. cerevisiae deletion strains, locus YBR021W, strain FUR4, hits give low values 1.07 | S. cerevisiae deletion strains, locus YBR229C, strain ROT2, hits give low values 1 | S. cerevisiae deletion strains, locus YCL029C, strain bik1, hits give low values 0.988 | S. cerevisiae deletion strains, locus YCL061C, strain MRC1 (second series), hits give low values 0.984 | S. cerevisiae deletion strains, locus YDL035C, strain GPR1, hits give low values 0.969 | S. cerevisiae deletion strains, locus YDL074C, strain BRE1, hits give low values 0.98 | S. cerevisiae deletion strains, locus YDL101C, strain DUN1, hits give low values 0.994 | S. cerevisiae deletion strains, locus YDL134C, strain PPH21, hits give low values 0.994 | S. cerevisiae deletion strains, locus YDL192W, strain arf1, hits give low values 1 | S. cerevisiae deletion strains, locus YDR101C, strain arx1, hits give low values 0.989 | S. cerevisiae deletion strains, locus YDR150W, strain NUM1, hits give low values 0.987 and 0.976 | S. cerevisiae deletion strains, locus YDR162C, strain NBP2, hits give low values 0.987 | S. cerevisiae deletion strains, locus YDR318W, strain mcm21, hits give low values 1 | S. cerevisiae deletion strains, locus YDR363W, strain ESC2, hits give low values 1.01 | S. cerevisiae deletion strains, locus YDR388W, hits give low values 1.01 | S. cerevisiae deletion strains, locus YDR502C, strain sam2, hits give low values 0.996 | S. cerevisiae deletion strains, locus YEL061C, strain CIN8, hits give low values 1 | S. cerevisiae deletion strains, locus YER002W, strain NOP16, hits give low values 0.995 | S. cerevisiae deletion strains, locus YER110C, hits give low values 0.968 | S. cerevisiae deletion strains, locus YER155C, strain BEM2, hits give low values 1 | S. cerevisiae deletion strains, locus YER167W, strain BCK2, hits give low values 0.99 | S. cerevisiae deletion strains, locus YGL078C, strain dbp3, hits give low values 0.99 | S. cerevisiae deletion strains, locus YGL086W, strain mad1, hits give low values 0.984 | S. cerevisiae deletion strains, locus YGL248W, strain PDE1, hits give low values 0.996 | S. cerevisiae deletion strains, locus YGR078C, strain PAC10, hits give low values 1 | S. cerevisiae deletion strains, locus YGR135W, strain pre9, hits give low values 1.02 | S. cerevisiae deletion strains, locus YGR229C, strain SMI1, hits give low values 1.01 | S. cerevisiae deletion strains, locus YGR252W, strain gcn5, hits give low values 0.992 | S. cerevisiae deletion strains, locus YHR030C, strain SLT2, hits give low values 0.994 | S. cerevisiae deletion strains, locus YHR079C, strain IRE1 (second series), hits give low values 0.987 | S. cerevisiae deletion strains, locus YHR094C, strain hxt1, hits give low values 0.99 | S. cerevisiae deletion strains, locus YHR129C, strain ARP1, hits give low values 0.993 | S. cerevisiae deletion strains, locus YHR200W, strain rpn10, hits give low values 0.986 | S. cerevisiae deletion strains, locus YIL066C, strain RNR3, hits give low values 0.99 | S. cerevisiae deletion strains, locus YIL073C, strain SPO22, hits give low values 0.92 | S. cerevisiae deletion strains, locus YIL125W, strain kgd1, hits give low values 0.971 | S. cerevisiae deletion strains, locus YIR030C, strain dcg1, hits give low values 0.989 | S. cerevisiae deletion strains, locus YJL095W, strain BCK1, hits give low values 1.01 | S. cerevisiae deletion strains, locus YJL134W, strain LCB3, hits give low values 0.987 | S. cerevisiae deletion strains, locus YJL168C, strain set2, hits give low values 0.981 | S. cerevisiae deletion strains, locus YJL187C, strain SWE1 (second series), hits give low values 0.991 | S. cerevisiae deletion strains, locus YJR043C, strain POL32, hits give low values 0.974 | S. cerevisiae deletion strains, locus YJR075W, strain HOC1, hits give low values 0.99 | S. cerevisiae deletion strains, locus YKL009W, strain mrt4, hits give low values 0.966 | S. cerevisiae deletion strains, locus YKL068W, hits give low values 0.98 | S. cerevisiae deletion strains, locus YKL085W, strain MDH1 (second series), hits give low values 0.991 | S. cerevisiae deletion strains, locus YKL085W, strain MDH1, hits give low values 0.991 | S. cerevisiae deletion strains, locus YKL190W, strain CNB1, hits give low values 1 | S. cerevisiae deletion strains, locus YKR001C, strain vps1, hits give low values 1 | S. cerevisiae deletion strains, locus YLR039C, strain RIC1, hits give low values 0.928 | S. cerevisiae deletion strains, locus YLR058C, strain SHM2, hits give low values 0.994 | S. cerevisiae deletion strains, locus YLR102C, strain apc9, hits give low values 0.982 | S. cerevisiae deletion strains, locus YLR262C, strain YPT6, hits give low values 0.892 | S. cerevisiae deletion strains, locus YLR268W, strain sec22, hits give low values 1.01 | S. cerevisiae deletion strains, locus YLR330W, strain CHS5, hits give low values 0.987 | S. cerevisiae deletion strains, locus YLR342W, strain FKS1 (second series), hits give low values 0.965 | S. cerevisiae deletion strains, locus YLR371W, strain rom2, hits give low values 0.967 | S. cerevisiae deletion strains, locus YLR418C, strain cdc73, hits give low values 1.03 | S. cerevisiae deletion strains, locus YML016C, strain PPZ1, hits give low values 0.993 | S. cerevisiae deletion strains, locus YML032C, strain rad52, hits give low values 0.974 | S. cerevisiae deletion strains, locus YML124C, strain tub3, hits give low values 0.999 | S. cerevisiae deletion strains, locus YMR078C, strain ctf18, hits give low values 1 | S. cerevisiae deletion strains, locus YMR223W, strain ubp8, hits give low values 0.988 | S. cerevisiae deletion strains, locus YMR263W, strain SAP30, hits give low values 1 | S. cerevisiae deletion strains, locus YMR307W, strain GAS1, hits give low values 1.01 | S. cerevisiae deletion strains, locus YNL067W, strain RPL9B, hits give low values 0.994 | S. cerevisiae deletion strains, locus YNL128W, strain TEP1, hits give low values 1.01 and 0.986 | S. cerevisiae deletion strains, locus YNL153C, strain GIM3, hits give low values 1.02 and 1.01 | S. cerevisiae deletion strains, locus YNL175C, strain NOP13, hits give low values 0.994 | S. cerevisiae deletion strains, locus YNL197C, strain WHI3, hits give low values 1.01 | S. cerevisiae deletion strains, locus YNL224C, strain SQS1, hits give low values 0.987 | S. cerevisiae deletion strains, locus YNL233W, strain BNI4, hits give low values 1.01 | S. cerevisiae deletion strains, locus YNL250W, strain rad50, hits give low values 0.969 | S. cerevisiae deletion strains, locus YNL271C, strain bni1, hits give low values 0.98 | S. cerevisiae deletion strains, locus YNL298W, strain CLA4, hits give low values 1 | S. cerevisiae deletion strains, locus YNL307C, strain MCK1, hits give low values 0.997 | S. cerevisiae deletion strains, locus YNL322C, strain KRE1, hits give low values 0.991 and 0.996 | S. cerevisiae deletion strains, locus YNR052C, strain pop2, hits give low values 0.981 | S. cerevisiae deletion strains, locus YOL006C, strain TOP1, hits give low values 0.996 | S. cerevisiae deletion strains, locus YOL012C, strain htz1 0.847 | S. cerevisiae deletion strains, locus YOL147C, strain pex11, hits give low values 1 | S. cerevisiae deletion strains, locus YOR061W, strain CKA2, hits give low values 0.993 | S. cerevisiae deletion strains, locus YOR069W, strain VPS5, hits give low values 1 | S. cerevisiae deletion strains, locus YOR083W, strain WHI5 (second series), hits give low values 0.953 | S. cerevisiae deletion strains, locus YOR136W, strain idh2, hits give low values 0.994 | S. cerevisiae deletion strains, locus YOR144C, strain elg1, hits give low values 0.994 | S. cerevisiae deletion strains, locus YOR184W, strain ser1, hits give low values 0.974 | S. cerevisiae deletion strains, locus YOR316C, strain cot1, hits give low values 0.994 | S. cerevisiae deletion strains, locus YPL055C, strain LGE1, hits give low values 1 | S. cerevisiae deletion strains, locus YPL241C, strain CIN2, hits give low values 0.967 | S. cerevisiae deletion strains, locus YPR119W, strain clb2, hits give low values 0.998 | S. cerevisiae deletion strains, locus YPR141C, strain kar3, hits give low values 0.998 | S. cerevisiae deletion strains, locus YPR163C, strain tif3, hits give low values 1 | S. cerevisiae deletion strains, locus YPR167C, strain met16, hits give low values 0.999 | S. cerevisiae deletion strains, strain wtn01, hits give low values 0.994 | S. cerevisiae strains, strain wild type, hits give low values 0.994
